7 molecules from PubChem BioAssay (Tox21) can be followed below.

A short description of experiment [1]: qHTS assay to test for compound auto fluorescence at 535 nm (green) in HEK293 cells (AID 720680).
Experiment [2] can be described thus: qHTS assay to test for compound auto fluorescence at 460 nm (blue) in HEK293 cell free culture (AID 720681). The gist of the method: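 Blue fluorescence (Ex 405/Em 460 nm, triamterene-equivalent) was read immediately after pin transfer of compound or DMSO into medium (DMEM, 10% FBS) without cells.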
A general note: qHTS replaces the single test concentration by a dilution series.

Experiment [3] in a line: qHTS assay to test for compound auto fluorescence at 535 nm (green) in HEK293 cell free culture (AID 720682). The gist of the method: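 No cells present: wells hold DMEM supplemented with 10% FBS, into which compound or vehicle is pinned. Green emission is then recorded (485 nm excitation, 535 nm emission) and scaled to fluorescein.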
Experiment [4] can be described thus: qHTS assay to test for compound auto fluorescence at 590 nm (red) in HEK293 cell free culture (AID 720683). Further: potency means the concentration at half of the fitted maximal effect. The gist of the method: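 Red-channel autofluorescence of compounds in culture medium (DMEM, 10% FBS), no cells, measured at 540/590 nm. Rose Bengal sodium is the reference fluorophore for equivalence.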
A short description of experiment [5]: qHTS assay to test for compound auto fluorescence at 590 nm (red) in HepG2 cell free culture (AID 720684). Further: potency means the concentration at half of the fitted maximal effect. The gist of the method:
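Steps: dispense MEM/10% FBS medium, no cells; pin compound or DMSO vehicle; read red channel, Ex/Em 540/590 nm. Output given as Rose Bengal sodium equivalents.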

Experiment [6] can be described thus: qHTS assay to test for compound auto fluorescence at 460 nm (blue) in HepG2 cell free culture (AID 720685). Summed up: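 Compound (23 nL) or DMSO pinned into cell-free MEM with 10% FBS; blue fluorescence read at 405/460 nm excitation/emission, expressed as auto-fluorescence equivalency to triamterene.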
A short description of experiment [7]: qHTS assay to test for compound auto fluorescence at 535 nm (green) in HepG2 cell free culture (AID 720686). Further: potency means the concentration at half of the fitted maximal effect.
Experiment [8] is described as follows: qHTS assay to test for compound auto fluorescence at 460 nm (blue) in HepG2 cells (AID 720687). The gist of the method: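 Blue-channel autofluorescence (Ex/Em 405/460 nm, triamterene-equivalent) was measured after 1 hr compound exposure at 37 C, 5% CO2. Cells were HepG2, plated overnight at 37 C in MEM plus 10% FBS.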
Experiment [9] concerns the target Glucocorticoid receptor (Homo sapiens) (UniProt P04150). As to the kind of experiment: qHTS assay to identify small molecule agonists of the glucocorticoid receptor (GR) signaling pathway (AID 720691; active means well fitted activation curve with a large enough effect in the signal ratio in the repeat runs, not every such curve was filed as active; the % refers to the signal ratio). Summed up: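 qHTS in GR-bla HeLa cells: 4 h settling at 37 C/5% CO2, 18 h compound incubation at 37 C, 2 h LiveBLAzer B/G FRET substrate at room temperature, fluorescence intensity measured.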

For experiment [10] the target is unchanged. As to the kind of experiment: qHTS assay to identify small molecule antagonists of the glucocorticoid receptor (GR) signaling pathway (AID 720692; active means well fitted inhibition curve with a large enough effect in the signal ratio in the repeat runs, not every such curve was filed as active; the % refers to the signal ratio; further: potency means the concentration at half of the fitted maximal effect). Summed up:
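Inhibition of glucocorticoid signalling is measured in HeLa cells with a GRE-controlled beta-lactamase reporter; cells are co-treated with compound and 5 nM dexamethasone (final) for 18 h before FRET substrate readout.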

Experiment [11] can be described thus: qHTS assay for identifying genotoxic compounds that show differential cytotoxicity against isogenic chicken DT40 cell lines with known DNA damage response pathways - Rad54/Ku70 mutant cell line (AID 743015). Further: nearly all actives have a fitted effect of over 60% in size. Further: potency means the concentration at half of the fitted maximal effect.
The nature of experiment [12]: qHTS assay to identify small molecule antagonists of the androgen receptor (AR) signaling pathway - cell viability counter screen (AID 743033; further: nearly all actives have a fitted effect of over 45% in size).
A short description of experiment [13]: qHTS assay to identify small molecule antagonists of the androgen receptor (AR) signaling pathway using the MDA cell line - cell viability counter screen (AID 743041; further: nearly all actives have a fitted effect of over 45% in size; further: potency means the concentration at half of the fitted maximal effect). The gist of the method: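 Cells were plated at 3,000 per well and left 5 h. Compounds in DMSO were then pinned in, followed by R1881. After 16 h at 37C, CellTiter-Fluor fluorescence gave viability.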

The nature of experiment [14]: qHTS assay to identify small molecule antagonists of the thyroid receptor (TR) signaling pathway - cell viability counter screen (AID 743064). Further: nearly all actives have a fitted effect of over 50% in size. Further: potency means the concentration at half of the fitted maximal effect. Summed up:
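Rat GH3 pituitary tumor cells stably expressing two TR response elements driving luciferase were plated, rested 4 h, then dosed with library compounds and T3 (1 nM final). After 23.5 h at 37 °C, CellTiter-Fluor was added for 30 min and fluorescence recorded.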

Experiment [15] can be described thus: qHTS assay to identify small molecule antagonists of the glucocorticoid receptor (GR) signaling pathway - cell viability counter screen (AID 720693). Further: nearly all actives have a fitted effect of over 55% in size.
Experiment [16] in a line: qHTS assay for identifying genotoxic compounds that show differential cytotoxicity against isogenic chicken DT40 cell lines with known DNA damage response pathways - Rev3 mutant cell line (AID 743014). Further: nearly all actives have a fitted effect of over 55% in size. Further: potency means the concentration at half of the fitted maximal effect.
Experiment [17] is described as follows: qHTS assay for identifying genotoxic compounds that show differential cytotoxicity against isogenic chicken DT40 cell lines with known DNA damage response pathways - wild type cell line (AID 743012). Further: nearly all actives have a fitted effect of over 60% in size. Further: potency means the concentration at half of the fitted maximal effect. The gist of the method: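 First, wild type DT40 cells were plated at 300 per well and equilibrated about 0.5 h at 37 C/5% CO2. Next, compounds in DMSO were added and exposure lasted 40 h. Finally, CellTiter-Glo was added for 30 min at room temperature and luminescence recorded.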

Experiment [18] concerns the target Androgen receptor (Homo sapiens) (UniProt P10275). Put plainly: qHTS assay to identify small molecule antagonists of the androgen receptor (AR) signaling pathway using the MDA cell line (AID 743042; further: nearly all actives have a fitted effect of over 55% in size). The gist of the method:
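Antagonist mode: compounds plus R1881 agonist added to MDA-kb2 AR-luc cells, incubated 16 h at 37C. Luciferase reporter luminescence quantified, with multiplexed CellTiter-Fluor readout for cell viability.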

Experiment [19] is described as follows: qHTS assay to identify small molecule antagonists of the thyroid receptor (TR) signaling pathway (AID 743065). Further: nearly all actives have a fitted effect of over 55% in size. Further: potency means the concentration at half of the fitted maximal effect. The gist of the method: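 Antagonism measured as loss of luciferase signal in GH3 cells stably carrying a TRE-luciferase reporter, co-treated with compound and T3 (1 nM final) for 23.5 h at 37 C. Viability was read in the same well by CellTiter-Fluor.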

Experiment [20] has as its target Androgen receptor (Homo sapiens) (UniProt P10275). As to the kind of experiment: qHTS assay to identify small molecule agonists of the androgen receptor (AR) signaling pathway (AID 743036; active means well fitted activation curve with a large enough effect in the signal ratio in the repeat runs, with a control signal flat, not every such curve was filed as active; the % refers to the signal ratio). The gist of the method: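 Quantitative HTS of the Tox21 10K library in HEK293 cells bearing a stably integrated UAS-controlled beta-lactamase reporter. Compound exposure lasted 16 h at 37C. Reporter activity was detected by FRET substrate fluorescence after 2 h at room temperature.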

“And” between values parts separate entries of the source, which are not always exact repeats. Equal values may be shown once. Inconclusive results are not listed. More than one record can exist for a structure, and the calls need not agree. The source made the active and inactive calls. Unless noted, the call rests on the fitted dose curve; in most records, active means well fitted curve in the direction sought with a large enough effect in the repeat runs; inconclusive means weak or mixed curves; inactive means no such curve, though single readings can be large; an effect the other way counts as inactive or inconclusive.
Tags describe the fitted curve by direction and shape or compound fluorescence and quenching.

Glucocorticoid receptor (Homo sapiens), sequence (P04150 whole entry, looked up): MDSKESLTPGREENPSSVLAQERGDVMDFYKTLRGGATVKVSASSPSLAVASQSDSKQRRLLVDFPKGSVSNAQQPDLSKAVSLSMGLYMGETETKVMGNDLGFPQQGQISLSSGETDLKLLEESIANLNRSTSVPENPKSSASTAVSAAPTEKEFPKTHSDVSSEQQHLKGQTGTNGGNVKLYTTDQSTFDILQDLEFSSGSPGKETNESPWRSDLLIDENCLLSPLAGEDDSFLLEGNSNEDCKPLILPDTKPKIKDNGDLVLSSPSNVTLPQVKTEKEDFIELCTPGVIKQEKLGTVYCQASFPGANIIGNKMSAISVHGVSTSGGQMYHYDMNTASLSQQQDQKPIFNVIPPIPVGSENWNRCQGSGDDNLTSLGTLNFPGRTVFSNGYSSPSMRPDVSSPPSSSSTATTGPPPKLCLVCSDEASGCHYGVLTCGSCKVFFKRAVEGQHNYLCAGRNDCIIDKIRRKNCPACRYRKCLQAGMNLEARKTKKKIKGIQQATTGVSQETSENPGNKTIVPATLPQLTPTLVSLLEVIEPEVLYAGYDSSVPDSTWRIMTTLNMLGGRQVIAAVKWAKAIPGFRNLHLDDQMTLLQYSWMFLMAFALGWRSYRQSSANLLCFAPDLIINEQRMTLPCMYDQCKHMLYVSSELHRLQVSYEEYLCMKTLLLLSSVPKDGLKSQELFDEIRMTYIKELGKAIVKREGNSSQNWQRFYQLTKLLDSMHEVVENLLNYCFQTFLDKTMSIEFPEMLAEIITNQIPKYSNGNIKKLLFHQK
Androgen receptor (Homo sapiens), sequence (P10275 whole entry, looked up): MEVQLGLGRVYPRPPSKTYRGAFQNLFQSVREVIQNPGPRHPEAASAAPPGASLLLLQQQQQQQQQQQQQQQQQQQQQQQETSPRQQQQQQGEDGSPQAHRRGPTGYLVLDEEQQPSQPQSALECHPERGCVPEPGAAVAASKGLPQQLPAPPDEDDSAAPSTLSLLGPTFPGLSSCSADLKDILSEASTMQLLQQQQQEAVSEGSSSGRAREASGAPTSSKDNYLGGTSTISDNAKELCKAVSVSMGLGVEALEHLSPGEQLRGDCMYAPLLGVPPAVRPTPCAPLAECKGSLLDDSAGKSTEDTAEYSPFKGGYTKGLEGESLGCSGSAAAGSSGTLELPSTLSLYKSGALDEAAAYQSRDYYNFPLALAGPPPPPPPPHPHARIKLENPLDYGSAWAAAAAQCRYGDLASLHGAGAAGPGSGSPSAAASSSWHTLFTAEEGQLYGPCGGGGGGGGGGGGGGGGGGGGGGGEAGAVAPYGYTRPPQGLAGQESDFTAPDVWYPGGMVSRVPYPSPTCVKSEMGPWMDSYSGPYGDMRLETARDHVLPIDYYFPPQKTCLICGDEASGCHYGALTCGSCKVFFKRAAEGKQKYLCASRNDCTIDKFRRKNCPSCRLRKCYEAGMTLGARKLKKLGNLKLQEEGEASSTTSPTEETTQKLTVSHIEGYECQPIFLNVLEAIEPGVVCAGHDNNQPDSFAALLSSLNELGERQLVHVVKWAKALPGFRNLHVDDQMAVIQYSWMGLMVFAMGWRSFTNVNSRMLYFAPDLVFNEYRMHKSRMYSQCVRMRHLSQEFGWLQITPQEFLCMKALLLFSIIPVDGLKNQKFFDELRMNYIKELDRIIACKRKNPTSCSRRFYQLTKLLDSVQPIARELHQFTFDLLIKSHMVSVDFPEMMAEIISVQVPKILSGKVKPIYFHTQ

For `Cc1ccc(C(=O)c2cc(O)c(O)c([N+](=O)[O-])c2)cc1`, the Potency result in experiment [1], in experiment [3], in experiment [4], in [5], in experiment [7] and in [9] was “inactive” each time. Moreover, the Potency entry in [12] and in [13] was “inactive” throughout. Also, the molecule was called inactive in experiment [2], in experiment [6] and in experiment [8]. For the same molecule, the Potency in [10] was 34.7 µM (active); in experiment [11], 48.6 µM (active); in experiment [14] it was “inactive and 61.1 µM (active)”.
As to `O=C(/C=C/C=C/c1ccc2c(c1)OCO2)N1CCCCC1`, the Potency entry in experiment [1], in experiment [3], in experiment [4], in [5], in experiment [7] and in [15] was “inactive” each time. Moreover, the Potency entry in experiment [12], in experiment [13] and in [14] was “inactive” each time. Further, the result in experiment [2], in experiment [6] and in experiment [8] was inactive. Moreover, the Potency in [16] and in experiment [11] was 61.3 µM (active) throughout.
For the molecule `COc1cc([C@@H]2c3cc4c(cc3[C@H](O)[C@H]3COC(=O)[C@H]23)OCO4)cc(OC)c1OC`, the Potency result in experiment [1], in experiment [3], in [4], in experiment [5], in [7] and in [9] was “inactive” in each case. The Potency result in [15], in experiment [12], in [13] and in experiment [18] was “inactive” in each case. Moreover, the molecule was classed as inactive in experiment [2], in experiment [6] and in experiment [8]. The Potency in experiment [17] is 26.6 nM (active) and 24.3 nM (active); in [11], 29.8 nM (active) and 21.7 nM (active); in experiment [14] it was 43.2 nM (active); in experiment [19], 29.8 nM (active) and 24.3 nM (active).
With `c1ccc(Nc2ccccc2)cc1`, the Potency result in [1], in experiment [3], in experiment [4], in [5], in [7] and in experiment [15] was “inactive” in each case. Also, the Potency entry in experiment [11], in experiment [12], in experiment [13] and in experiment [14] was “inactive” in each case. Also, the result in [2], in experiment [6] and in experiment [8] was inactive. Moreover, the Potency in experiment [17] was 61.1 µM (active).
`CCCCCCCCCC(=O)OC`: the Potency result in experiment [1], in experiment [3], in experiment [4], in [5], in [7] and in experiment [15] was “inactive” in each case. For the same molecule, the Potency result in [17], in experiment [16], in [11], in [12], in experiment [13] and in experiment [14] was “inactive” in each case. Also, the result in experiment [2], in experiment [6] and in experiment [8] was inactive.
As for `Cc1cccc([N+](=O)[O-])c1C`, the Potency result in experiment [1], in [3], in experiment [4], in experiment [5], in experiment [7] and in experiment [15] was “inactive” throughout. The Potency result in experiment [17], in experiment [11], in experiment [12], in experiment [13], in [18] and in experiment [14] was “inactive” each time. Also, in experiment [19], the Potency entry is “inactive”. The molecule was called inactive in experiment [2], in [6], in [8] and in experiment [20].
For the molecule `O=C1OC2(c3cc(Br)c(O)c(Br)c3Oc3c2cc(Br)c(O)c3Br)c2c(Cl)c(Cl)c(Cl)c(Cl)c21`, the Potency entry in experiment [1], in experiment [3], in experiment [9], in [11] and in [12] was “inactive” throughout. In addition, the result in experiment [2], in [6] and in [8] was inactive. The Potency in experiment [4] is 2 µM [fluorescent] (active) and 14.1 µM [fluorescent] (active); in experiment [5] it was 1.78 µM [fluorescent] (active) and 10 µM [fluorescent] (active); in [7], 28.2 µM [fluorescent] (active); in [10], 49.1 µM (active) and inactive; in experiment [13] it was 4.33 µM (active) and 37.1 µM (active); in experiment [14] it was 24.4 µM (active) and 41.6 µM (active). Also, in [19], the Potency was 54.5 µM (active) and 41.6 µM (active).
